Compound activity as filed in PubChem.
An excerpt weighted towards active compounds, which were near 2.4% of everything screened.
POLI inh = inhibitors of human DNA polymerase iota; AID 588590; Pol iota fluorescent replication assay, 10 min; Q9UNA4; actives 1% (n = 390,000); Potency, µM (series often up to 115 µM), without a hit: at the top dose activity, negative = inhibition, usual class: inhibitors
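Fluorescent replication assay read twice, at 0 min and 10 min after adding 50 nM (final) substrate. Enzyme (10 nM) and compounds were first incubated 15 min at room temperature; enzyme-free buffer wells were negative controls.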
FEN1 inh = blocks human flap endonuclease 1 | actives 0.35% (n = 390,000) | Potency, µM (highest dose often 114 µM), for inactives: at the highest dose activity change, negative = inhibition, most hits filed as inhibitors | Recombinant FEN1 flap cleavage, fluorescence, 15 min | P39748; further: on the % scale 0 is the no-effect control and ±100 the full control effect; nearly all actives have a fitted effect of over 65% in size
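Reaction started by adding substrate (50 nM final) to 10 nM enzyme after 15 min room-temperature compound preincubation. Reads at 0 and 15 min, with data normalized and fitted to a four-parameter Hill equation.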
POLB inh = blocks human DNA polymerase beta activity; actives 1.3% (n = 340,000); P06746; Potency, µM (titrated, usually from 114 µM), for inactives: top-dose activity change, negative = inhibition, most hits filed as inhibitors; Pol beta primer extension/strand displacement, fluorescence kinetic; AID 485314; further: on the % scale 0 is the no-effect control and ±100 the full control effect
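Homogeneous kinetic assay of primer extension and strand displacement by 10 nM Pol beta, preincubated 15 min at room temperature with compound before 50 nM substrate (final) was added. Read at 0 and 10 min; four-parameter Hill fit.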
POLH inh = blocks human DNA polymerase eta activity. Q9Y253. recombinant Pol eta, fluorescent DNA replication assay. Potency, µM (titrated, usually from 114 µM), without a hit: top-dose activity change, negative = inhibition, hits mostly inhibitors. actives 1.2% (n = 390,000). AID 588591; further: on the % scale 0 is the no-effect control and ±100 the full control effect
Target sequence (Q9Y253 whole entry, looked up): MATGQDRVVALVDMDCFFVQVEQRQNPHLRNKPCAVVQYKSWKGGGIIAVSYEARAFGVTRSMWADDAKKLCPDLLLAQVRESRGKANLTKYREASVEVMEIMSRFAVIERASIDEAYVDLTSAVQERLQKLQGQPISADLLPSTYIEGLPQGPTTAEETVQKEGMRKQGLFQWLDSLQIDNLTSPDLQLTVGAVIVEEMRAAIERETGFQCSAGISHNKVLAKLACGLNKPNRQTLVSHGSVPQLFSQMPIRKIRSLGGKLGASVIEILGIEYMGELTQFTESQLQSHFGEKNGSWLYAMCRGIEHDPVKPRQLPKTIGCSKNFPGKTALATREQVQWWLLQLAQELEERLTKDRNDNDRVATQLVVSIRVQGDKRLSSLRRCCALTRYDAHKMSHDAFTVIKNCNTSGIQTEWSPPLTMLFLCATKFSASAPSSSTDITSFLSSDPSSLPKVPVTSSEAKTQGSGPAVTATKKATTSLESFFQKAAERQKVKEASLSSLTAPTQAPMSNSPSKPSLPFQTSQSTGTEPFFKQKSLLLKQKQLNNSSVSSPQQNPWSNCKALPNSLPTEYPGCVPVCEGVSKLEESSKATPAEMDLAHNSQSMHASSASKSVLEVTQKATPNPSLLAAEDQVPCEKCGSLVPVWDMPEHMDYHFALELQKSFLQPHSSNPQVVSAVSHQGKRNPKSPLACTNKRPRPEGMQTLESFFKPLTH
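Pol eta at 10 nM preincubated with compounds 15 min at room temperature; reaction started with fluorescent substrate (50 nM final) and read kinetically at 0 and 10 min.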
POLK inh = blocks human DNA polymerase kappa activity; Q9UBT6; purified Pol kappa, fluorescent DNA synthesis assay, 10 min; Potency, µM (highest dose often 107 µM), for inactives: top-dose activity, negative = inhibition, actives largely listed as inhibitors; actives 0.53% (n = 400,000); AID 588579; further: on the % scale 0 is the no-effect control and ±100 the full control effect
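Pol kappa 10 nM + cpd, 15 min RT; start w/ substrate 50 nM final; fluorescence kinetic read, 0 and 10 min. Neg ctrl: buffer, no enzyme.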
WRN helicase inh = blocks human WRN helicase | Potency, µM (titrated, usually from 114 µM), inactives show at the highest dose activity change, negative = inhibition, usual class: inhibitors | Q14191 | WRN helicase unwinding, fluorescent forked duplex, kinetic | actives 0.46% (n = 360,000); further: on the % scale 0 is the no-effect control and ±100 the full control effect; nearly all actives have a fitted effect of over 55% in size
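Kinetic fluorescence helicase assay: unwinding of a quenched forked DNA duplex (100 nM final) with 2 mM ATP final raises red fluorescence (525/598 nm). Compounds sat 15 min at room temperature with 20 nM WRN beforehand.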
* = called active by the depositor; [ ] = dose if it differs, or a comment. The call rests on the fitted dose curve; in most records, active means well fitted curve in the direction sought with a large enough effect; inconclusive means small, poorly fitted or top-dose-only effect, or another doubt; inactive means no such curve, though single readings can be large; an effect the other way counts as inactive or inconclusive. Potency means the concentration at half of the fitted maximal effect.

CCc1ccc(NC(=O)CSC2=Nc3ccccc3C3=NC(CCC(=O)NCc4cccs4)C(=O)N23)cc1 (configuration not stated) was read as POLI inh -3%, FEN1 inh 1%, POLB inh 1%, POLH inh -4% and POLK inh 1%[60.1 µM].
For COc1ccc(/C=N/Nc2cc(C)nc3c(C)cccc23)cc1 the results were POLI inh -13%, FEN1 inh 18µM*, POLB inh 25µM*, POLH inh inconclusive, POLK inh -18% and WRN helicase inh inconclusive.
O=C1C(F)=CC(COC(c2ccccc2)(c2ccccc2)c2ccccc2)OC1n1cc(F)c(=O)[nH]c1=O (configuration not stated) was read as POLI inh inconclusive, FEN1 inh -4%, POLH inh 50µM*, POLK inh -14% and WRN helicase inh inconclusive.
`CCNC(=O)COC(=O)/C=C/c1cccc(F)c1` gave POLI inh 31%, FEN1 inh -3%, POLB inh 18%, POLH inh -3%, POLK inh 3% and WRN helicase inh 4%.
Screening O=C(O)c1ccccc1N/C=C\[N+](=O)[O-] returned POLI inh inconclusive, FEN1 inh 7%, POLB inh 25µM*, POLH inh inconclusive, POLK inh -19% and WRN helicase inh -7%.
For CCc1ccccc1NC(=O)CNC(=O)c1ccc(OCc2cn3ccccc3n2)cc1 the results were POLI inh 45µM*, FEN1 inh -6%, POLH inh -20%, POLK inh -28% and WRN helicase inh -21%.
`COc1ccc(C(=O)Nc2ccc(OC)c([N+](=O)[O-])c2)cc1Br` gave POLI inh -48%, FEN1 inh -12%, POLB inh 20µM*, POLH inh inconclusive, POLK inh -15% and WRN helicase inh -9%.
`O=C(CSc1nnc2ccccn12)Nc1ccccc1Cl` gave POLI inh 16%, FEN1 inh -9%, POLH inh -7%, POLK inh -17% and WRN helicase inh -6%.
O=C1NC(=O)C(=Cc2ccccc2[N+](=O)[O-])S1 was read as POLI inh inconclusive, FEN1 inh 2%, POLH inh 89µM*, POLK inh -5% and WRN helicase inh 13%.
O=c1[nH]cnc2n[nH]nc12 was read as POLI inh 8%, FEN1 inh 5% and POLK inh -12%.
Screening CCc1ccc(NC(=O)N(CCN2CCOCC2)Cc2ccc3c(c2)CCCN3CC)cc1 returned POLI inh -5%, FEN1 inh -5%, POLB inh -11%, POLH inh -20%, POLK inh -3% and WRN helicase inh -13%.
CCOc1ccccc1NC(=O)c1cc(-c2ccncc2)nc2c(Cl)cccc12 was read as POLI inh -10%, FEN1 inh 2%, POLB inh 16µM*, POLH inh -4%, POLK inh -16% and WRN helicase inh -22%.
For O=C1C=C(c2ccc(-c3ccccc3)cc2)C[C@@H](c2ccc3c(c2)OCO3)C1 the results were POLI inh 16%, FEN1 inh 18%, POLH inh -6%, POLK inh 0% and WRN helicase inh -1%.
`COc1cc(/C=C/c2cc[n+](C)c3ccccc23)cc(OC)c1OC` gave POLI inh 28%, FEN1 inh -16% and POLK inh -18%.
For O=C(Nc1ccc2c(c1)OCO2)c1cc2ncc(Br)cn2n1 the results were POLI inh inconclusive, FEN1 inh -15%, POLB inh 28µM*, POLH inh 3.5µM*, POLK inh -41% and WRN helicase inh inconclusive.
`CCCCCCCCCCCCCCCC[N+](C)(C)CC` gave POLI inh 19%, FEN1 inh 21%, POLH inh 89µM*, POLK inh -7% and WRN helicase inh -11%.
Screening O=C(/C=C/c1ccc(O)c([N+](=O)[O-])c1)c1ccc2ccccc2c1 returned POLI inh inconclusive, FEN1 inh inconclusive, POLB inh inconclusive, POLH inh 22µM*, POLK inh -4% and WRN helicase inh inconclusive.
`C#CCOCCOCCOCCNc1nc(N2CCN(C(=O)CCCCCCCCCCNC(=O)Cn3cc(CCCCCN)nn3)CC2)nc(N2CCN(C(=O)CCCCCCCCCCNC(=O)[C@@H](CCC(=O)O)n3cc(CCCCCN)nn3)CC2)n1` gave POLI inh inconclusive, FEN1 inh 7%, POLH inh -15%, POLK inh 16% and WRN helicase inh 0%.
Screening CC(C)=NNc1cc([N+](=O)[O-])cc2c1C(=O)N(C)S2=O (configuration not stated) returned POLI inh -19%, FEN1 inh -1%, POLB inh -1%, POLH inh -7%, POLK inh -4% and WRN helicase inh 6%.
CC(C)(C)c1csc(NC(=O)Cc2cccs2)n1 was read as POLI inh 72%, FEN1 inh 1%, POLB inh 22µM*, POLH inh -28%, POLK inh -16% and WRN helicase inh -14%.
For Oc1ccc(Cl)cc1N=Nc1ccccc1 the results were POLI inh 26%, FEN1 inh 5%, POLB inh 114%, POLH inh -16%, POLK inh -2% and WRN helicase inh -1%.
Cc1nn(C(C)(C)C)c(NC(=O)c2ccccc2)c1C#N was read as POLI inh -22%, FEN1 inh 15%, POLB inh -3%, POLH inh -7%, POLK inh -5% and WRN helicase inh -1%.
COc1ccc(CCn2c(NN=C(C)C)nc3c2c(=O)[nH]c(=O)n3C)cc1 was read as POLI inh inconclusive, FEN1 inh inconclusive, POLB inh 0%, POLH inh 0%, POLK inh -24% and WRN helicase inh -4%.
Screening COc1ccc(COc2ccsc2C(=O)Nc2ccc(Cl)c(Cl)c2)cc1 returned POLI inh 45%, FEN1 inh 4%, POLB inh 35µM*, POLH inh inconclusive, POLK inh -1% and WRN helicase inh -29%[57.1 µM].
COc1ccccc1CNC(=O)C1CCN(S(=O)(=O)c2c(C)noc2/C=C/c2cccs2)CC1 was read as POLI inh 89µM*, FEN1 inh 89µM*, POLB inh 1%, POLH inh 0% and POLK inh inconclusive.
For O=C(N/N=C/c1ccoc1)c1ccccc1Br the results were POLI inh inconclusive, FEN1 inh -10%, POLB inh -15%, POLH inh -23%, POLK inh -13% and WRN helicase inh -5%.
For CC1(C)Cc2c(C#N)c(N)n(-c3ccccc3)c(=S)c2CO1 the results were POLI inh 70%, FEN1 inh -2%, POLB inh -1%, POLH inh -8%, POLK inh -20% and WRN helicase inh 0%.
